Inconclusive results are not listed. Activity calls are given as the source filed them. The call rests on the fitted dose curve; in most records, active means well fitted inhibition curve with a large enough effect; inconclusive means small, poorly fitted or top-dose-only effect, or effect the other way; inactive means flat fitted curve, though single readings scatter. Positions of bridges follow the written chain, without caps; N, C: chain ends. Non-standard residues stand in square brackets, D forms with d. Residues, ends and D or L forms follow the SMILES beside them. ξ: configuration not given here. *: point of attachment. Octanoyl(6-Me) = CCC(C)CCCCC(=O)*; ξThr(3R) = C[C@@H](O)C(N)C(=O)O; dDab = NCC[C@@H](N)C(=O)O; Dab = NCC[C@H](N)C(=O)O
Each molecule was assayed against Menin (Homo sapiens) (UniProt O00255) (assay: Confirmation of Inhibitors Targeting the Menin-MLL Interaction in MLL Related Leukemias: Confirmation in an HTRF (commercial TR-FRET) Assay using His-tagged menin and biotin-labeled MLL peptide). Settings: His-menin / biotin-MLL peptide binding; series mostly up to 126 µM; activity change, negative = inhibition: at the top concentration.
From the text: qHTS Assay for Inhibitors Targeting the Menin-MLL Interaction in MLL Related Leukemias
NIH Chemical Genomics Center [NCGC]
NIH Molecular Libraries Probe Centers Network [MLPCN]
Assay Submitter (PI): Jolanta Grembecka, Tomasz Cierpicki, University of Virginia
Translocations of the MLL (Mixed Lineage Leukemia) gene are frequently found in human leukemias affecting both children and adults. Fusion of MLL to one of more than 60 genes results in generation of oncogenic proteins upregulating Hox genes, which are vital to blood cell development. Patients harboring fusion of the MLL gene suffer from aggressive leukemias and respond poorly to available therapies. All of the oncogenic fusion proteins have a preserved N-terminal fragment of MLL that has been identified to interact with menin. It has been recently discovered that association with menin is critical to the leukemogenic activity of the MLL fusion oncoproteins. Selective targeting of the menin-MLL interaction could provide an attractive therapeutic approach to develop novel drugs for MLL-related leukemias. Small molecules blocking the menin-MLL interaction should reverse the oncogenic potential of MLL fusion proteins.
We have developed and optimized a fluorescence polarization-based assay for the identification of Menin-MLL inhibitors. The assay was run employing two different MLL-derived peptides. The present assay uses a 12 amino acid peptide labeled with fluorescein at its N-terminus. This peptide consists of the menin high affinity binding motif from MLL and is potently bound by menin. Another peptide with a mutated sequence, labeled with Texas Red, was used in parallel as a less stringent screen for inhibitors.
The present assay uses an alternate technology to confirm hits from the primary screen - homogeneous time resolved fluorescence (HTRF).
The Menin protein, the MLL-wild type (w.t.) derived peptide (N-terminal 12 amino acids), the MLL-derived peptide labeled with Texas Red and the MLL-w.t. peptide labeled with Fluorescein were kindly supplied by laboratory of Dr. Jolanta Grembecka, University of Virginia. All protein and peptide solutions were stored in single use aliquots at -80C. The Eu3+ Cyrptate-conjugated mouse monoclonal antibody anti-6 Histidine (Eu3+-AB) and the Streptavidin-XL665 conjugate (XL665) were purchased from Cisbio International (Bedford, MA). All antibody and XL665 conjugate solution stocks were stored in single use aliquots at -20C. The Buffer components for all assays were purchased from Sigma-Aldrich (St. Louis, MO) and Invitrogen (Carlsbad, CA).
1. HTRF reaction buffer: 50 mM Tris-HCl pH 7.5, 50 mM NaCl, 1mM DTT.
Before use, 0.05% BSA is added.
2. His6-Menin protein, MLL-w.t. labeled with biotin.
Stored in singe use aliquots at -80C.
3. MLL-w.t. unlabeled peptide as positive control: 10 uM final in HTRF buffer.
1. Prepare His6-Menin at 200 nM, MLL-w.t.-biotin at 80 nM in HTRF buffer.
2. Prepare His6-Menin at 200 nM, MLL-w.t.-biotin at 80 nM and 10 uM MLL-w.t. unlabeled mixture in HTRF buffer.
3. Dispense 10 ul per well of reagent in step 1 in columns 2, 4-24 in a black 384 well plate, dispense 10 ul per well of reagents from steps 2 in column 1. Incubate plate at ambient for 15 minutes.
4. Transfer 1 uL per well of compound to plate and incubate at ambient for 1 hr.
5. Dispense 10uL of the donor (6His-Cryptate, 3.5 nM final conc.) and acceptor (SA_XL, 10nM final conc.) complex in the HTRF buffer with 0.01% BSA. Incubate for 1h.
On the % scale 0 is the no-effect control and ±100 the full control effect; potency means the concentration at half of the fitted maximal effect.

Sequence of Menin (Homo sapiens) (O00255 whole entry, looked up): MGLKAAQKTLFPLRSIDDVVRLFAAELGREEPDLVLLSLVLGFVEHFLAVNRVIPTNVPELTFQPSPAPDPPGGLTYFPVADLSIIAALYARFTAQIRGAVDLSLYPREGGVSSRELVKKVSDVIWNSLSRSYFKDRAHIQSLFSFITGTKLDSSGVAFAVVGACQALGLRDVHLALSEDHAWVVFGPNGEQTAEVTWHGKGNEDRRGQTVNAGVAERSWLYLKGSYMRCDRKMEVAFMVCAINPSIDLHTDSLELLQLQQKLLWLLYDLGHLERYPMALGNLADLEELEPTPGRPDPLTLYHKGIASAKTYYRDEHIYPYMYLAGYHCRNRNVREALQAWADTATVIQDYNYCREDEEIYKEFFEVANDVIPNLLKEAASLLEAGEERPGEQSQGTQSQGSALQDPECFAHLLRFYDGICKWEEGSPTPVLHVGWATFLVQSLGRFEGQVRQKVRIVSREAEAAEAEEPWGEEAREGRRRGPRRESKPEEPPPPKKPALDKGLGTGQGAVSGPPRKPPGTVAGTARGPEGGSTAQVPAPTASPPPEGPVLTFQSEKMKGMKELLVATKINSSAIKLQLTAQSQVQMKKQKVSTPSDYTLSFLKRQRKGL

Activity change, negative = inhibition, inactive:
CC(CC(=O)Nc1nc2ccccc2[nH]1)n1ccnc1 (stereo not given) 2.97%
COc1cccc(C(=O)/C=C/Nc2ccc(S(=O)(=O)Nc3ccc(C(C)=O)cc3)cc2)c1 -17.8% [at 383 µM]
O=S(=O)(NCCc1c[nH]c2ccccc12)c1ccccc1 1.89% [at 383 µM]
CCc1ccc(NC(=O)CSc2nc(O)cc(=O)n2C2CCCC2)cc1 -14.9%
Cc1cccc(NC(=S)NC(NC(=O)OCc2ccccc2)C(Cl)(Cl)Cl)c1 (stereo not given) -17.5% [at 383 µM]
CN(C)CCCNCC(=O)c1c(-c2ccccc2)n(C)c2ccccc12 3.68%
CC(=O)NC1C(=O)N(CCN2CCOCC2)c2ccc(F)cc21 (stereo not given) -3.85%
CC(c1cc2ccccc2s1)N(O)C(N)=O (stereo not given) 2.69% [at 383 µM]
COc1ccc(CN2CCC(Cc3ccccc3)CC2)c(C)c1C 7.64%
CC(=O)c1cccc(NS(=O)(=O)c2ccc(N/C=C\C(=O)c3ccc(F)cc3)cc2)c1 -12.9%
O=C(Nc1ccc2c(c1)OCO2)c1ccccc1 0.989%
CCCn1c(C2CCCN2c2nc(C)cs2)nc2cc(Cl)c(Cl)cc21 (stereo not given) 1.08%
Cc1ccc(Nc2nc(N)[nH]c(=O)c2N=O)cc1 17.5%
COc1ccccc1N(CC1CO1)S(=O)(=O)c1ccccc1 (stereo not given) 2.5%
Cc1cnc(NC(=O)C2C(=O)c3ccccc3S(=O)(=O)N2C)s1 (stereo not given) -8.7% [at 383 µM]
Cc1ccc(C(C[N+](=O)[O-])c2c(C)[nH]n(-c3ccccc3)c2=O)cc1 (stereo not given) -6.55%
CCOC(=O)N1CCN(CC(=O)N2c3ccccc3Sc3ccccc32)CC1 18.2%
CN1CCS/C1=C/C=C1/SC(=S)N(Cc2ccccc2)C1=O -22.5%
Cc1ccc[n+](-c2nc([O-])sc2/C=N/Nc2ccc([N+](=O)[O-])cc2)c1 11.4%
COC(=O)c1ccccc1NC1=C/C(=N\S(=O)(=O)c2ccc(C(=O)O)cc2)c2ccccc2C1=O -21.4% [at 383 µM]
COCCn1c(C)c(C)c2c(NCCc3ccccc3)ncnc21 5.34%
N#CC1=C(N)OC2=C(C(=O)CC(c3ccco3)C2)C1c1ccc(OCc2c(F)cccc2Cl)cc1 (stereo not given) -26.1% [at 383 µM]
COc1ccc(N(CC(=O)NC2CC3CCC2C3)S(=O)(=O)c2ccc(C)cc2)cc1OC (stereo not given) 5.88%
Cc1c(F)cccc1NS(=O)(=O)c1ccc2c(c1)c(C)cc(=O)n2C 7.52%
CC(=O)c1cccc(OCC(O)CNCC2COc3ccccc3O2)c1 (stereo not given) 6.05%
O=C(O)/C(=C\c1ccc(F)cc1)c1ccc(-c2ccccc2)cc1 -11.4%
COc1ccc(-c2csc(NC(=S)NC(=O)/C=C/c3ccc(C(C)C)cc3)n2)cc1OC -24.4%
COc1ccc2nc(NC(=O)CSc3nnc(N)s3)sc2c1 -7.53%
COc1cccc(NC(=O)N2CCCc3ccccc32)c1 4.66%
CCC(C)CCCCC(=O)N[C@@H](CCN)C(=O)N[C@H](C(=O)N[C@@H](CCN)C(=O)N[C@H]1CCNC(=O)C([C@@H](C)O)NC(=O)[C@@H](CCN)NC(=O)[C@H](CCN)NC(=O)[C@H](CC(C)C)NC(=O)[C@@H](CC(C)C)NC(=O)[C@H](CCN)NC1=O)[C@@H](C)O (stereo partly drawn) ({Octanoyl(6-Me)}-[Dab]T[Dab][Dab][Dab][dL]L[Dab][dDab][ξThr(3R)]; lactam 4-C) -4.21% [at 62.9 µM]
O=C(/C=C/c1ccccc1)c1cccs1 2.03% [at 383 µM]
Cc1ccc(NS(=O)(=O)c2csc(C(N)=O)c2)cc1C 3.15% [at 383 µM]
O=C(NC(=S)Nc1ccccc1)c1cc(-c2ccccc2)nc2ccccc12 -1.55% [at 383 µM]
COc1ccc(CCNCc2cc(C)n(-c3ccc(OC)cc3)c2C)cc1 7.98%
COc1ccc(N(C(=O)c2ccncc2)S(=O)(=O)c2ccc(Cl)cc2)cc1 8.53%
CCOC(=O)Cn1cnc2scc(-c3ccc(C)c(C)c3)c2c1=O -3.26%
Cc1nc(N2CCN(C)CC2)c2c3c(sc2n1)CCCC3 0.279%

Potency, active:
COC(=O)[C@H](C)NC(=O)c1cc2c(cn1)[nH]c1ccccc12 50.1 µM
O=C(COC(=O)c1ccc(NS(=O)(=O)c2cccs2)cc1)Nc1nc2c(F)c(F)c(F)cc2s1 39.8 µM
NS(=O)(=O)c1ccc(NC(=O)c2ccc(-c3ccccc3)cc2)cc1 63.1 µM

Source: PubChem BioAssay AID2778 (National Center for Advancing Translational Sciences (NCATS), 2010)
